This is a sample that favours compounds with a hit; in the whole collection about 12% have one here.
JMJD2A Tudor: JMJD2A Tudor domain (human) inhibition; AID 504339; Potency, µM (titrated, usually from 114 µM), actives largely listed as inhibitors; AlphaScreen JMJD2A-Tudor / H3K4me3 peptide binding; 390,000 compounds, 4.4% hits; O75164; further: nearly all actives have a fitted effect of over 50% in size
HP1b binding inh: HP1-beta chromodomain-methylated histone interaction inhibition. AlphaScreen HP1-beta / biotin-H3K9me3 peptide binding. P83916. 390,000 compounds, 0.56% hits. AID 540317. Potency, µM (series often up to 114 µM), actives largely listed as inhibitors; further: nearly all actives have a fitted effect of over 70% in size
Target sequence (P83916 whole entry, looked up): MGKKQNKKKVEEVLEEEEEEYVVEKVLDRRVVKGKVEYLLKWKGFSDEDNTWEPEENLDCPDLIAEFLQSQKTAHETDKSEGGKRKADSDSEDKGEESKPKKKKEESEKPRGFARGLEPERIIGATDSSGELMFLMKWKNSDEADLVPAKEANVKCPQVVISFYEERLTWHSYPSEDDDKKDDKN
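AlphaScreen: HP1-beta (50 nM) preformed 30 min with biotin-H3(1-18)K9me3 peptide (50 nM) in PBS pH 7.4, 0.01% Tween-20. Compound added for 30 min at RT, then streptavidin donor/nickel chelate acceptor beads (10 ug/mL) for 30 min.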
PI5P4K alpha inh: inhibitors of human PI5P4K alpha; PI5P4Kalpha enzyme, ADP-Glo luminescence, 60 min; stronger effect = lower value; max response, %; 330,000 compounds, 1.2% hits; AID 652105; active means max response of -50% or lower; inconclusive means between -30% and -50%; inactive means -30% or higher; further: value at the top dose of about 77 µM
Target sequence (P48426 whole entry, looked up): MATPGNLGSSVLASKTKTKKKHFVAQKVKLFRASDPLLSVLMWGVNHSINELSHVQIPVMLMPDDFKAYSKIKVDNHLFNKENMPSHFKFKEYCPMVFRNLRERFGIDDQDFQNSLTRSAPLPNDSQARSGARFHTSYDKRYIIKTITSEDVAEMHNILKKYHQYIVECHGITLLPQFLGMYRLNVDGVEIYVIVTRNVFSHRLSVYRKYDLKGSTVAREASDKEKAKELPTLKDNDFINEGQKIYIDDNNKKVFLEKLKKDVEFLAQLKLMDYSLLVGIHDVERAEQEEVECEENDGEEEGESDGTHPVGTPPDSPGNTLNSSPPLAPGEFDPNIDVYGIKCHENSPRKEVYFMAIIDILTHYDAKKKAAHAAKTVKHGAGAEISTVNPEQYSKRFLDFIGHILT
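Enzyme plus substrate dispensed, test compounds pinned in, then ATP (5 microM final) added. After 60 min at RT, ADP-Glo reagent 1 for 45 min and reagent 2 for 30 min preceded luminescence imaging.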
G9a block: blocks human histone lysine methyltransferase G9a. G9a H3K9 monomethylation, AlphaScreen, 2 h. 350,000 compounds, 8.8% hits. Potency, µM (top dose mostly 102 µM), hits mostly inhibitors. AID 504332. Q96KQ7; further: nearly all actives have a fitted effect of over 75% in size
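AlphaScreen read-out: biotin-H3K9 peptide (500 nM) methylation by 20 nM enzyme with 20 uM SAM, 2 h at room temperature after 15 min compound preincubation; anti-monomethyl H3K9 antibody plus donor/acceptor beads, 10 min dark.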
PLK1 PBD inh: inhibitors of human PLK1 polo-box domain binding | Potency, µM, actives largely listed as inhibitors | AID 720504 | P53350 | 360,000 compounds, 2.8% hits | Plk1 PBD binding of FITC phosphopeptide, fluorescence polarization; further: series mostly up to about 57 µM; nearly all actives have a fitted effect of over 65% in size
BAZ2B block: inhibitors of human BAZ2B bromodomain. Q9UIF8. AlphaScreen BAZ2B-H3K14Ac peptide displacement. Potency, µM (top dose mostly 114 µM), most hits filed as inhibitors. 360,000 compounds, 4.4% hits. AID 504333; further: nearly all actives have a fitted effect of over 60% in size
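AlphaScreen displacement of biotin-H3(5-23)K14Ac peptide (50 nM final) from BAZ2B (50 nM final) in PBS pH 7.4, 0.01% Tween-20; complex preformed 30 min RT, then compounds (top 110 uM) 30 min RT, beads 20 min dark.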
Of the large screens only hits and unclear results are named; the others gave an inactive call; ! = repeats disagree. Unless noted, the call rests on the fitted dose curve; in most records, active means well fitted curve in the direction sought with a large enough effect; inconclusive means small, poorly fitted or top-dose-only effect, or another doubt; inactive means no such curve, though single readings can be large; an effect the other way counts as inactive or inconclusive.

Cc1ccc(/C(=C\CN2CCCC2)c2ccccn2)cc1	G9a block 7.52µM! (no result: HP1b binding inh)
CCc1ccc(OCC(=O)N/N=C\c2ccco2)c([N+](=O)[O-])c1	JMJD2A Tudor inconclusive, HP1b binding inh inconclusive, PI5P4K alpha inh inconclusive, PLK1 PBD inh inconclusive, BAZ2B block 44.7µM
C#CCOCCOCCOCCNc1nc(N2CCOCC2)nc(N2CCN(C(=O)CCCCCCCCCCNC(=O)[C@H]([C@@H](C)CC)n3cc(CCCCN=C(N)N)nn3)CC2)n1	PI5P4K alpha inh inconclusive, BAZ2B block inconclusive
CCOc1ccc(-n2c(SCC(=O)Nc3cccc(Cl)c3)nc3c(oc4ccccc43)c2=O)cc1	none (no result: PI5P4K alpha inh, PLK1 PBD inh)
CCOC(=O)N1CCC(NC(=O)c2cnn(-c3ccc(OC)cc3)c2C2CCN(C(=O)OC(C)(C)C)CC2)CC1	none (no result: PI5P4K alpha inh, PLK1 PBD inh)
CCc1ccc(C2c3[nH]c4ccccc4c3CCN2C(=O)c2cc(C)nn2C)cc1 (stereo not drawn)	JMJD2A Tudor inconclusive, G9a block 15.8µM, BAZ2B block inconclusive
COc1cc(-c2nnc(SCC(=O)NCc3ccccc3Cl)o2)cc(OC)c1OC	none (no result: PI5P4K alpha inh, PLK1 PBD inh)
CC(C)(C)N1C(=O)Cc2c1nc(N)c1c(N)nc(N3CCCCC3CO)c(C#N)c21 (stereo not drawn)	JMJD2A Tudor 50µM, HP1b binding inh inconclusive, PI5P4K alpha inh -58, G9a block 7.9µM, BAZ2B block 40µM
O=S(=O)(Nc1c(Br)cc(Br)c2cccnc12)C1CCCCC1	none (no result: PI5P4K alpha inh, G9a block, PLK1 PBD inh, BAZ2B block)
O=C(CN1CCN(CC(=O)Nc2ccccc2F)CC1)Nc1ccc(Cl)c(C(F)(F)F)c1	none (no result: PI5P4K alpha inh, PLK1 PBD inh)
COc1ccc(C(=O)c2ccccc2Cl)cc1	none
CC1CCc2c(sc(N)c2C(N)=O)C1 (stereo not drawn)	JMJD2A Tudor inconclusive, G9a block inconclusive, PLK1 PBD inh 26.7µM (no result: PI5P4K alpha inh)
COc1ccc(NS(=O)(=O)c2cccc(C(=O)NNC(=O)NCCCl)c2)cc1	G9a block 50µM
CC(=O)N1CC=C2C(C#N)=C(N)C(C#N)(C#N)C(CCc3ccccc3)C2C1 (stereo not drawn)	G9a block inconclusive, PLK1 PBD inh 27µM, BAZ2B block inconclusive
CN(C)c1ccc(NC(=O)C2CCCN(S(=O)(=O)c3ccccc3)C2)cc1 (stereo not drawn)	G9a block 8.9µM, BAZ2B block inconclusive
CN(C)CC(=O)c1c[nH]c2ccccc12	JMJD2A Tudor 50µM
CN(C)CCCN(C(=O)c1ccc2c(c1)OCCO2)c1nc2cc3c(cc2s1)OCO3	none (no result: G9a block)
CCOC(=O)c1c(CN2CCOCC2)n(-c2ccccc2)c2cc(Br)c(O)c(CN(C)C)c12	JMJD2A Tudor inconclusive, G9a block inconclusive
COC(=O)C1=C(CS(=O)(=O)c2cc(Cl)ccc2OC)NC(=O)NC1c1ccccc1 (stereo not drawn)	none (no result: PI5P4K alpha inh, PLK1 PBD inh)
CCn1nnnc1SCC(=O)N1CCc2ccccc21	none (no result: G9a block, BAZ2B block)
COc1ccc(CCNC(=O)C2CC3Cn4c(nc5ccccc54)C3N2c2ccccc2)cc1 (stereo not drawn)	none (no result: G9a block, BAZ2B block)
COc1cc(NC(=O)CN2CCN(CC(=O)Nc3ccccc3OC)CC2)cc(OC)c1	G9a block 45µM
O=C1C(C2=NC(C(=O)O)C3C(=O)N(c4ccc(Cl)cc4)C(=O)C23)=C(O)c2ccccc21 (stereo not drawn)	JMJD2A Tudor inconclusive (no result: PI5P4K alpha inh, G9a block)
O=C(CN1C(=O)C2CCCCC2C1=O)Nc1nc(-c2ccccn2)cs1 (stereo not drawn)	JMJD2A Tudor 79.4µM, HP1b binding inh inconclusive, G9a block inconclusive, PLK1 PBD inh 23.8µM, BAZ2B block 35.5µM
COc1ccc(-n2c(C)cc(/C=C3\C(=O)NN(c4ccccc4)C3=O)c2C)cc1	none
CCOc1cc(CN2CCCCCC2)ccc1OC	JMJD2A Tudor 2.24µM, BAZ2B block inconclusive (no result: G9a block)
Nc1ccc(N2CCOCC2)c(Cl)c1	G9a block inconclusive, PLK1 PBD inh 23.8µM
CCOc1ccc(CNC(=O)C2CCN(S(=O)(=O)N3CCCCC3)CC2)cc1	none (no result: PI5P4K alpha inh, PLK1 PBD inh)
OC(c1ccccc1)(c1ccccc1)C1CCN(CCCOc2cccc(OC(F)(F)F)c2)CC1	none (no result: JMJD2A Tudor, HP1b binding inh, G9a block, BAZ2B block)
O=C(N=Nc1c(O)[nH]c2ccccc12)c1cccs1	G9a block 79.4µM
O=C1C=C(C2CCCCC2)C(=O)c2ccccc21	JMJD2A Tudor 39.8µM, HP1b binding inh inconclusive (no result: G9a block, BAZ2B block)
Cc1cccc(-n2c(C)cc(/C=C3/C(=N)N4C(c5ccccc5)=CSC4=NC3=O)c2C)c1	none
S=C(NCc1ccccn1)NN=Cc1ccccn1	JMJD2A Tudor 31.6µM (no result: G9a block, BAZ2B block)
Cc1ccc(NC(=O)c2c(C)oc3ncn(CC(C)C)c(=O)c23)nc1	none (no result: PI5P4K alpha inh, PLK1 PBD inh)
CC(C)[C@H](NC(=O)NCc1ccc(Cl)cc1)C(=O)O	none (no result: PI5P4K alpha inh)
O=C(O)CN1C(=O)/C(=C\c2cc(Br)ccc2OCc2ccccc2Cl)SC1=S	JMJD2A Tudor inconclusive, G9a block 14µM, PLK1 PBD inh 17µM, BAZ2B block 45µM
CCOC(=O)C1CCCN(C(=O)c2ccc(C(F)(F)F)nc2C)CC1 (stereo not drawn)	none (no result: JMJD2A Tudor, HP1b binding inh, G9a block, BAZ2B block)
CCc1ccc(S(=O)(=O)/N=C2\C=CC(=O)c3ccccc32)cc1	G9a block 14.1µM, BAZ2B block 35.5µM (no result: JMJD2A Tudor, HP1b binding inh, PI5P4K alpha inh, PLK1 PBD inh)
Cc1ccccc1C(=O)N1CCC(C(=O)N2CCN(c3ncccn3)CC2)CC1	none
CCN1CC=C2C(C#N)=C(N)C(C#N)(C#N)C(CCc3ccccc3)C2C1 (stereo not drawn)	JMJD2A Tudor inconclusive, G9a block inconclusive, PLK1 PBD inh inconclusive, BAZ2B block inconclusive (no result: PI5P4K alpha inh)
Cc1ccc2nc3n(c2c1)CCCN3	none
COc1ccc(C(=O)N2CCC3(CCCN(Cc4nccs4)C3)CC2)cc1	none (no result: JMJD2A Tudor, HP1b binding inh, PI5P4K alpha inh, PLK1 PBD inh, BAZ2B block)
Cc1ccc(N(C(=O)CCCC(=O)Nc2ccccn2)C(C(=O)NC2CCCC2)c2ccc(O)cc2)cc1C (stereo not drawn)	G9a block 8.91µM
CCOC(=O)C1=CCN(S(=O)(=O)c2ccccc2Cl)C1c1cccc(Cl)c1 (stereo not drawn)	none (no result: JMJD2A Tudor, HP1b binding inh, G9a block, BAZ2B block)
COc1ccc(C(=O)OCC(=O)NC(=O)NC2CCCC2)cc1OC	none
CC(c1ccco1)N(C)c1ncnc2ccc(-c3ccc4c(c3)OCO4)cc12 (stereo not drawn)	none (no result: HP1b binding inh, PI5P4K alpha inh, G9a block, PLK1 PBD inh, BAZ2B block)
CC(C)OC(=O)Nc1ccc2c(c1)N(C(=O)N1CCN(C)CC1)c1ccccc1CC2	JMJD2A Tudor 0.89µM, HP1b binding inh 45µM, G9a block inconclusive, BAZ2B block 40µM
CCN1CCN(c2ccc(S(=O)(=O)N3CCCCC3)cc2NC(=O)c2ccc([N+](=O)[O-])s2)CC1	JMJD2A Tudor inconclusive, HP1b binding inh inconclusive, G9a block 10µM
CCn1c(SC(=O)NC2CCCCC2)nnc1-c1cccs1	JMJD2A Tudor 4.5µM, HP1b binding inh 22µM, G9a block inconclusive, PLK1 PBD inh 2.7µM
Cc1cc2oc(C(=O)Nc3sc4c(c3C(=O)NCc3ccccc3)CCCC4)cc(=O)c2cc1C	none (no result: PI5P4K alpha inh, PLK1 PBD inh)
CN(C(=O)COC(=O)CSc1ccc([N+](=O)[O-])cc1)C1CCS(=O)(=O)C1 (stereo not drawn)	G9a block 50.1µM
CN(C)/C=C/c1oc2ccc(O)cc2c1[N+](=O)[O-]	G9a block 50µM, BAZ2B block 25µM
Nc1cccc(Cl)c1N1CCOCC1	JMJD2A Tudor 20µM, HP1b binding inh inconclusive, PLK1 PBD inh 26.7µM
Cc1nc2c(-c3ccccc3)c(C)nn2c(C)c1CCC(=O)N1CCN(c2ccc(F)cc2)CC1	none (no result: PI5P4K alpha inh, PLK1 PBD inh)

Bioassay records: PubChem BioAssay, National Center for Advancing Translational Sciences (NCATS)
